# In the library only some 32% were active in any assay of this set; here they are far more common.
# CYP2C9 activ = increases human cytochrome P450 2C9 activity; activation factor at 5 µM; recombinant CYP2C9, luciferin-H conversion, luminescence; stronger effect = higher value; factor 1 = untreated enzyme, 0 = blocked; hit rate 1.4% among 96,000;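 active means activation factor of 2 or more for CYP2C9 at a 5 µM dose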;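 further: 0 = sulfaphenazole-blocked wells and 1 = vehicle-only wells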
# CYP2C19 activ = activators of human cytochrome P450 2C19; activation factor at 5 µM; recombinant CYP2C19, luciferin-H EGE luminescence; stronger effect = higher value; 0 = fully inhibited enzyme, 1 = untreated enzyme; 96,000 tested, under 10 active;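 active means activation factor of at least 2 at 5 µM in the primary screen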;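 further: 0 = wells with 2.5 mM tranylcypromine and 1 = vehicle-only wells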
# Target sequence (P33261 whole entry, looked up): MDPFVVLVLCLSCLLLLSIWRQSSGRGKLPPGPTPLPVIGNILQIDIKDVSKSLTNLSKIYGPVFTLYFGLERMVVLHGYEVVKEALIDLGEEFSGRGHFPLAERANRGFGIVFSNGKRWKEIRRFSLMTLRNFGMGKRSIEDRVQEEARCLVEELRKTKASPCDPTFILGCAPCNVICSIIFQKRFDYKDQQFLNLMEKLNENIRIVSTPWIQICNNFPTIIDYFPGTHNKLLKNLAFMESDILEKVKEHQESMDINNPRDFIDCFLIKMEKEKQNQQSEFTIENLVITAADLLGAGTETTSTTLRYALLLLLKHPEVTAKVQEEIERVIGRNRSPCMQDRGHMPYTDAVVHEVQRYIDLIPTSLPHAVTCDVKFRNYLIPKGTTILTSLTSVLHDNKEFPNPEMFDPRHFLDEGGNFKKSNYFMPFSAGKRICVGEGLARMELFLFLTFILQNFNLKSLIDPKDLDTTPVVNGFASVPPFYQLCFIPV
# CYP2C19 inh = blocks human cytochrome P450 2C19; P33261; AID 778; hit rate 21% among 96,000; inhibition, % at 5 µM; CYP2C19 Supersomes, luciferin-H EGE luminescence, 30 min;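 active means CYP2C19 inhibition above a set limit at 5 µM in the primary screen, cut at about 50% in these data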;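 further: plate controls were negative control wells for no effect and 2.5 mM tranylcypromine positive control for full effect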
# CYP2C9 inhib = inhibitors of human CYP2C9; P11712; CYP2C9 Supersomes, luciferin-H conversion, luminescence; inhibition, % at 5 µM; hit rate 20% among 96,000;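 active means blocking of liver enzyme CYP2C9 beyond about 50% at 5 µM, limit read from the data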
# PostGolgi ctrl = growth of the yeast control strain, post-Golgi counter-screen. inhibition, % at 10 µM. efflux-deficient yeast background strain, growth absorbance A615, 16 h. hit rate 5% among 98,000. AID 738
# PostGolgi yeast = growth inhibition of a yeast mutant, post-Golgi transport screen; post-Golgi transport phenotypic cell assay; AID 739; inhibition, % at 10 µM; hit rate 0.9% among 98,000;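 further: yeast cells grown in 1536-well plates; yeast grown about 18 h at 30C before absorbance read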
# Active calls of the source: *; / = no result given. Unless noted, no stated cut-off is given here; in the data, active means inhibition above about 30%; inactive means the rest.
SMILES,CYP2C9 activ,CYP2C19 activ,CYP2C19 inh,CYP2C9 inhib,PostGolgi ctrl,PostGolgi yeast
Cc1c(Cl)ccc2c1NC(=O)[C@]21N[C@@H](Cc2ccccc2)[C@H]2C(=O)N(c3ccc(F)cc3)C(=O)[C@H]21,0.6,0.8,19,36,20,-10
c1ccc(-c2cc(N3CCCCCC3)n[nH]2)cc1,0.8,0.8,22,24,20,-4
COCC(C)n1c(C)cc(C(=O)CSc2ccc(NC(C)=O)cc2)c1C (stereo not given),1,0.2,81*,2,6,0
CCCCCCC(c1c(C)n(C)n(-c2ccccc2)c1=O)c1c(C)n(C)n(-c2ccccc2)c1=O,/,/,/,/,5,-1
COc1ccccc1OCC(=O)N/N=C1/SCC(=O)N1Cc1ccccc1,1.1,0.9,14,-9,9,-10
Cc1cccc(Nc2nc(N)nc(CN3CCN(C)CC3)n2)c1,0,1.2,-18,96*,10,1
O=C(NCCCn1ccnc1)C1c2ccccc2Oc2ccccc21,0,0,100*,98*,12,2
CCOc1ccc(NC(=O)CSc2nnc(C34CC5CC(CC(C5)C3)C4)n2C)cc1,0.6,0.8,23,43,-6,-1
O=C(CSc1nnc(C2CCCCC2)n1Cc1ccccc1)NCc1ccco1,0.3,0.6,43,66*,11,-3
Cc1noc(/C=C/c2ccco2)c1S(=O)(=O)N1CCC(C(=O)NC(C)c2ccccc2)CC1 (stereo not given),0.7,0.9,7,30,11,-3
O=C(Nc1ccc(Cl)cc1)NC1CCCc2ccccc21 (stereo not given),0.9,0.7,32,10,13,-10
O=C(c1ccco1)N1CCN(c2ncnc3c2[nH]c2ccccc23)CC1,0.6,0.3,67*,40,3,43*
COc1cccc(-n2nnnc2SCC(=O)Nc2cccc(C)n2)c1,1.6,0.7,25,-64,12,-3
NC(=O)C1CCN(C(=O)CSc2nc3ccccc3s2)CC1,0.8,0.9,8,23,11,5
COc1ccc(CCNc2ccncn2)cc1OC,0.3,0.1,94*,67*,16,-2
C=CCn1c(CCNC(=O)c2cccs2)nnc1SCC(=O)Nc1cccc(Cl)c1C,0.5,0.8,16,45,25,8
CCOc1ccccc1N1CCN(S(=O)(=O)c2ccc3c4c(cccc24)C(=O)N3)CC1,0.3,0.1,91*,73*,20,-7
COCCCn1c(SCC(=O)Nc2ccc(C(C)=O)cc2)nc2ccccc2c1=O,0.3,0,99*,71*,-12,-6
Cc1cc(S(=O)(=O)N2CCN(c3ccc(F)cc3)CC2)c(C)s1,0.6,0.7,29,41,4,-5
O=C(COC(=O)c1cccnc1Cl)c1ccc(Cl)cc1Cl,2.5*,0.3,66*,-149,11,-1
N#Cc1sc2nc(-c3cccs3)cc(-c3ccc(Cl)cc3)c2c1N,0.8,0.8,19,17,1,9
Cc1ccc(S(=O)(=O)Nn2c(C)ccc2C)cc1,0.8,0.4,64*,22,10,11
Cc1ccc(S(=O)(=O)NCCC(=O)NC2CCCC2)cc1,2.5*,0.9,13,-148,-3,-1
CCn1c(COc2ccc(C)cc2)nnc1SCc1ccc(C#N)cc1,0.8,1,3,18,6,-8
Cc1ccc(-c2nnc(N(C)C(=O)c3cccnc3)s2)cn1,1,0.9,6,3,16,3
SMILES,CYP2C9 activ,CYP2C19 activ,CYP2C19 inh,CYP2C9 inhib,PostGolgi ctrl,PostGolgi yeast
O=C1c2[nH]nc(-c3ccccc3O)c2C(c2cccc(Cl)c2)N1CC1CCCO1 (stereo not given),0.1,0.3,70*,88*,3,-6
Cn1cccc1/C=N/n1c(-c2ccc(Cl)cc2)n[nH]c1=S,0.9,1,3,7,19,-9
CCOc1ccc(NS(=O)(=O)c2ccc(OCC)c3ncccc23)cc1,0.3,0.8,25,68*,3,-3
COc1ccc(Cl)cc1Nc1nc(-c2sc(NC(=O)c3ccco3)nc2C)cs1,0.4,0.6,43,62*,14,-9
O=C(c1cccs1)N1CCC(c2ccccc2)C1 (stereo not given),0.2,0,98*,81*,4,3
Cc1ccc(-c2cc(C(=O)OCC(=O)Nc3cc(C)on3)c3ccccc3n2)c(C)c1,0.2,0.7,25,79*,2,-2
